Here are results for seven compounds from PubChem BioAssay (EPA / NIEHS).

Inconclusive results are not listed. A structure can be active in one record and inactive in another. Active and inactive are the calls of the source. The calls were made as follows, unless noted: active = hit-call score of the fitted dose curve at least 0.9, where 1 is the maximum; inactive = score below 0.9.

As usually defined, the AC50 is the concentration giving half of the maximal activity seen.

The nature of experiment [1]: ATG_PXRE_CIS: Attagene CIS-FACTORIAL HepG2 Assay for human Pregnane X Receptor Element (PXRE) (AID 2282957). The conditions noted are these: HepG2 Attagene CIS-FACTORIAL PXRE reporter, mRNA; actives raise or lower the signal. The procedure, abridged:
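Using HepG2 transfected with multiple reporter transcription units, endogenous factor-driven transcription was scored as reporter mRNA after 24 h exposure.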

A short description of experiment [2]: ATG_PPRE_CIS: Attagene CIS-FACTORIAL HepG2 Assay for human Peroxisome Proliferator-activated Response Element (PPRE) (AID 2282958). The conditions noted are these: HepG2 PPRE cis-element reporter, Attagene transcription factor profiling; actives raise or lower the signal. The procedure, abridged:
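In this cell-based multiplex, a PPRE cis element drives a reporter sequence in transiently transfected HepG2 cells. Following 24 h treatment, labeled cDNA amplicons are sized and quantified by capillary electrophoresis, with DMSO defining baseline.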

The nature of experiment [3]: ATG_RORE_CIS: Attagene CIS-FACTORIAL HepG2 Assay for human RAR-related Orphan Receptor Element (RORE) (AID 2282959). The following applies: HepG2 Attagene cis-factorial RORE reporter, mRNA; actives raise or lower the signal. The procedure, abridged:
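Endogenous factor activity at a cis response element is read as reporter transcript levels in HepG2 cells, 24 h post-dose. Transcripts are quantified by RT-PCR with capillary electrophoresis, and data fitted in both directions against DMSO.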

Experiment [4] is described as follows: ATG_Sox_CIS: Attagene CIS-FACTORIAL HepG2 Assay for human SRY-box transcription factor (SOX) (AID 2282960). The following applies: HepG2 Attagene cis-factorial SOX reporter, mRNA; actives raise or lower the signal. The procedure, abridged: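 Measures mRNA induction of a SOX1-associated reporter in HepG2 after 24 h dosing. Fluorescently labelled RT-PCR fragments are separated by capillary electrophoresis, and gain or loss relative to DMSO control is fitted.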

The target of experiment [5] is Transcription factor Sp1 (Homo sapiens) (UniProt P08047). The experiment is described as follows: ATG_Sp1_CIS: Attagene CIS-FACTORIAL HepG2 Assay for human Specificity Protein 1 (Sp1) (AID 2282961). The following applies: HepG2 Sp1 cis-reporter transcription, actives raise or lower the signal. The procedure, abridged:
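Cells: HepG2, transiently transfected with cis-regulated multiplexed reporters. Exposure: 24 h. Detection: reporter transcripts amplified, fluorescently labeled, restriction-digested and sized by capillary electrophoresis. Analysis: bidirectional fit relative to DMSO.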

The nature of experiment [6]: ATG_SREBP_CIS: Attagene CIS-FACTORIAL HepG2 Assay for human Sterol Regulatory Element Binding (SREBP) (AID 2282962). The conditions noted are these: HepG2 Attagene cis-factorial SREBP reporter, mRNA; actives raise or lower the signal. The essentials: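 Endogenous factor activity is measured in HepG2 through multiplexed reporter units under cis-element control. Following a 24 h incubation, reporter transcripts are reverse-transcribed, PCR-amplified and sized by capillary electrophoresis; activity is fitted in both directions relative to DMSO.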

Experiment [7] concerns the target Signal transducer and activator of transcription 3 (Homo sapiens) (UniProt P40763). The experiment is described as follows: ATG_STAT3_CIS: Attagene CIS-FACTORIAL HepG2 Assay for human Signal Transducer and Activator of Transcription 3 (STAT3) (AID 2282963). The following applies: HepG2, Attagene cis-factorial STAT3 reporter transcription; actives raise or lower the signal. The procedure, abridged:
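Readout is reporter transcript quantified by RT-PCR and capillary electrophoresis, with 6-FAM primer extension and HpaI digestion. Total RNA is taken 24 h after dosing transiently transfected HepG2 carrying cis-regulated reporter units. Bidirectional fit against DMSO.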

Experiment [8] in a line: ATG_TA_CIS: Attagene CIS-FACTORIAL HepG2 Assay for human TA Basal Promoter (AID 2282964). The following applies: HepG2 Attagene CIS-factorial TA basal promoter reporter; actives raise or lower the signal. The procedure, abridged: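 Cis-factorial format in HepG2: reporters report endogenous factors, not chimeric Gal4 fusions. After 24 h treatment, reporter transcripts were measured by RT-PCR-capillary electrophoresis fluorescence, analysed bidirectionally versus DMSO.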

Experiment [9] in a line: ATG_TAL_CIS: Attagene CIS-FACTORIAL HepG2 Assay for human TAL Basal Promoter (AID 2282966).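 Also: background control endpoint measuring basal TAL promoter reporter mRNA not a specific factor.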 The conditions noted are these: HepG2 Attagene cis-factorial TAL promoter reporter; actives raise or lower the signal. The procedure, abridged:
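After 24 hours of chemical exposure, transfected HepG2 cells yielded RNA that was converted to 6-FAM-labelled, HpaI-digested reporter fragments for capillary electrophoresis. Values derive from bidirectional fitting against DMSO controls.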

Experiment [10] is described as follows: ATG_TGFb_CIS: Attagene CIS-FACTORIAL HepG2 Assay for human Transforming Growth Factor (TGF) (AID 2282967). The following applies: HepG2 Attagene CIS TGFb reporter, mRNA transcription; actives raise or lower the signal. The procedure, abridged: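 Multiplexed cis-reporter HepG2 system, 24 h treatment; mRNA induction read by fluorescence after RT-PCR and CE; DMSO negative control, bidirectional curve fitting.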

Experiment [11] can be described thus: ATG_VDRE_CIS: Attagene CIS-FACTORIAL HepG2 Assay for human Vitamin D Receptor Element (VDRE) (AID 2282968). The conditions noted are these: HepG2 VDRE cis-reporter transcription, actives raise or lower the signal. The procedure, abridged:
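Readout is VDRE-driven reporter mRNA reflecting endogenous factor activity in human HepG2 cells, sampled 24 h post-dose. Quantification used labelled RT-PCR products separated by capillary electrophoresis; bidirectional analysis relative to DMSO.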

Experiment [12] has as its target Steroid hormone receptor ERR1 (Homo sapiens) (UniProt P11474). As to the kind of experiment: ATG_ERRa_TRANS: Attagene TRANS-FACTORIAL HepG2 Assay for human Estrogen-Related Receptor alpha (ERRa) (AID 2282971; active = hit-call score of the fitted dose curve at least 0.9, where 1 is the maximum). The conditions noted are these: HepG2 Attagene TRANS reporter, ERRa transactivation. The essentials: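 Reporter transcript induction was quantified by RT-PCR and capillary electrophoresis of FAM-labelled, HpaI-cut products after 24 h treatment of HepG2 cells carrying transiently transfected GAL4-UAS reporter units and an exogenous ERRa-Gal4 fusion; activity scored as increase over DMSO.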

Experiment [13] deals with X-box-binding protein 1 (Homo sapiens) (UniProt P17861). As to the kind of experiment: ATG_Xbp1_CIS: Attagene CIS-FACTORIAL HepG2 Assay for human X-box Binding Protein 1 (XBP1) (AID 2282972). The conditions noted are these: HepG2 XBP1 cis-element reporter, Attagene multiplex; actives raise or lower the signal. The essentials:
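Multiplexed cis-reporter readout in transfected HepG2 liver cells. Exposure lasted 24 hours. Activity in either direction was fitted against DMSO as negative control and baseline.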

Experiment [14] in a line: ATG_M_19_TRANS: Attagene TRANS-FACTORIAL HepG2 Assay for M19 Transcription Factor (Internal Marker) (AID 2282974; active = hit-call score of the fitted dose curve at least 0.9, where 1 is the maximum). The conditions noted are these: HepG2 Attagene TRANS-FACTORIAL M19 internal marker reporter. The essentials: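 Reporter mRNA induction was measured in transfected HepG2 cells 24 h after dosing. Endpoint fitted upward relative to DMSO and serves as a background control within the multiplexed TRANS panel.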

Experiment [15] in a line: ATG_GAL4_TRANS: Attagene TRANS-FACTORIAL HepG2 Assay for GAL4 (Internal Marker) (AID 2282976; active = hit-call score of the fitted dose curve at least 0.9, where 1 is the maximum). The following applies: HepG2 Attagene TRANS GAL4 internal marker reporter. The procedure, abridged: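 First, HepG2 cells were transfected with reporter units under GAL4-UAS control. Next, they were treated with chemical for 24 h. Finally, RNA was reverse-transcribed, PCR-amplified, FAM-labelled and resolved by capillary electrophoresis, with induction scored against DMSO.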

Experiment [16] deals with Glucocorticoid receptor (Homo sapiens) (UniProt P04150). As to the kind of experiment: ATG_GR_TRANS: Attagene TRANS-FACTORIAL HepG2 Assay for human Glucocorticoid Receptor (GR) (AID 2282978; active = hit-call score of the fitted dose curve at least 0.9, where 1 is the maximum;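 also: activators score as hits since higher reporter transcript over DMSO is fitted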). The conditions noted are these: HepG2 Attagene TRANS GR reporter, mRNA transcription. The essentials: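 Reporter transcript levels, detected by fluorescence after RT-PCR and capillary electrophoresis, served as the endpoint. HepG2 cells bearing transfected GAL4-UAS reporters responsive to NR-GAL4 chimeras were incubated with compound 24 h; DMSO defined baseline.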
Glucocorticoid receptor (Homo sapiens), sequence (P04150 whole entry, looked up, the tested form may be a part): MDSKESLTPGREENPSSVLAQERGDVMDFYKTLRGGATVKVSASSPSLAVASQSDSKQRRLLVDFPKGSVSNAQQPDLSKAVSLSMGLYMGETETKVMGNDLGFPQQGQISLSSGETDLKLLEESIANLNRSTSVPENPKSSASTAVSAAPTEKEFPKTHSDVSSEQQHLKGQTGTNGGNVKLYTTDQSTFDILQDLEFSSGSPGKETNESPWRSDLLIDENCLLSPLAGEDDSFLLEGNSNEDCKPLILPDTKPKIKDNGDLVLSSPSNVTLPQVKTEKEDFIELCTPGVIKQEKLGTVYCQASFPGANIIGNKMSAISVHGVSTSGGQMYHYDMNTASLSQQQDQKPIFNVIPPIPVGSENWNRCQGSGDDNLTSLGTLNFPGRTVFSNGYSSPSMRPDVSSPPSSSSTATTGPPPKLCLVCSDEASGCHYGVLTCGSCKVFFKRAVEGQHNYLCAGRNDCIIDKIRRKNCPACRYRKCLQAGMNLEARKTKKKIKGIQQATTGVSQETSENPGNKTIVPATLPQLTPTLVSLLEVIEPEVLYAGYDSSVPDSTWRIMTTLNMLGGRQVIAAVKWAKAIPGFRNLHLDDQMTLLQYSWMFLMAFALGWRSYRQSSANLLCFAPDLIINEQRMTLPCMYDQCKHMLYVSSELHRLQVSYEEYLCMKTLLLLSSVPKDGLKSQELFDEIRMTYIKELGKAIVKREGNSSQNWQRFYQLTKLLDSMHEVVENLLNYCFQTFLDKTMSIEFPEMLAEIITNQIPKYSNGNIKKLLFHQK

Experiment [17] is described as follows: ATG_TCF_b_cat_CIS: Attagene CIS-FACTORIAL HepG2 Assay for human T-Cell-Factor with beta-catenin (TCF/b-cat) (AID 2282965). The conditions noted are these: HepG2 TCF/beta-catenin cis-reporter transcription, actives raise or lower the signal. The essentials:
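Endogenous transcription factor activity is captured through cis-promoter reporter constructs transiently introduced into human HepG2 liver cells. Induced reporter mRNA is measured after 24 h and fitted bidirectionally relative to DMSO.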

The target of experiment [18] is Nuclear receptor subfamily 1 group I member 3 (Homo sapiens) (UniProt Q14994). As to the kind of experiment: ATG_CAR_TRANS: Attagene TRANS-FACTORIAL HepG2 Assay for human Constitutive Androstane Receptor (CAR) (AID 2282969; active = hit-call score of the fitted dose curve at least 0.9, where 1 is the maximum;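 also: activators raise reporter mRNA above DMSO so AC50 marks induction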). The conditions noted are these: HepG2 Attagene TRANS-FACTORIAL CAR reporter. The procedure, abridged: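 Signal is reporter mRNA induction relative to DMSO, measured 24 h after dosing by RT-PCR with fluorescent primer extension and capillary electrophoresis. Human HepG2 liver cells carried transiently transfected chimeric NR-Gal4/GAL4-UAS reporter constructs.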
Nuclear receptor subfamily 1 group I member 3 (Homo sapiens), sequence (Q14994 whole entry, looked up, the tested form may be a part): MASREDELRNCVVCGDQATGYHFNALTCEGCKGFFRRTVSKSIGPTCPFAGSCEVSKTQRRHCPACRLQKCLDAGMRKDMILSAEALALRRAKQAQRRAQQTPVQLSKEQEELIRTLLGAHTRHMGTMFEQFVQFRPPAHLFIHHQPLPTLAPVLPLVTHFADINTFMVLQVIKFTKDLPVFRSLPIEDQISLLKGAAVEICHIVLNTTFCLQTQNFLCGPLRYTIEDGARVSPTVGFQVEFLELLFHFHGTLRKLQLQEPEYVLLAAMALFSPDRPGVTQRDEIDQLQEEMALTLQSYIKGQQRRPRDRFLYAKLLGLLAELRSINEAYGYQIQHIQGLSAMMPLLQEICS

Experiment [19] deals with Estrogen-related receptor gamma (Homo sapiens) (UniProt P62508). The experiment is described as follows: ATG_ERRg_TRANS: Attagene TRANS-FACTORIAL HepG2 Assay for human Estrogen-Related Receptor gamma (ERRg) (AID 2282977; active = hit-call score of the fitted dose curve at least 0.9, where 1 is the maximum;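 also: hits increase reporter signal over DMSO so potencies reflect activators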). The following applies: HepG2 Attagene TRANS reporter, ERRg transactivation. The essentials: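 Induction of reporter transcripts through a chimeric NR-Gal4 protein is quantified in transfected human HepG2 liver cells after 24 h chemical exposure, using RT-PCR with capillary electrophoresis detection and DMSO as baseline.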
Estrogen-related receptor gamma (Homo sapiens), sequence (P62508 whole entry, looked up, the tested form may be a part): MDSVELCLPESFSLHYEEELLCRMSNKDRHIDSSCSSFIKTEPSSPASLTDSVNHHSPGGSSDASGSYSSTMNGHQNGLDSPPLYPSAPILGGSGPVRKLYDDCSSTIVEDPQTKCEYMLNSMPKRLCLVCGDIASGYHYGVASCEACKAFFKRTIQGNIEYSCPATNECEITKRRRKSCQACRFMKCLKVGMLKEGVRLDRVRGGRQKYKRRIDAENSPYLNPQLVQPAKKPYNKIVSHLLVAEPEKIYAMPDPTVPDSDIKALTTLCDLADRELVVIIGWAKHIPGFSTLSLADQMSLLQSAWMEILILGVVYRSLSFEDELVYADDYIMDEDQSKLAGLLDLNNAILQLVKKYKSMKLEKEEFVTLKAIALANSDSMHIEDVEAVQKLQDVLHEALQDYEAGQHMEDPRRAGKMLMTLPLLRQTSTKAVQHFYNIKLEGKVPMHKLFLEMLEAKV

Experiment [20] concerns the target Estrogen receptor (Homo sapiens) (UniProt P03372). As to the kind of experiment: ATG_ERa_TRANS: Attagene TRANS-FACTORIAL HepG2 Assay for human Estrogen Receptor alpha (ERa) (AID 2282970; active = hit-call score of the fitted dose curve at least 0.9, where 1 is the maximum). The following applies: HepG2 Attagene TRANS ERa GAL4 reporter, mRNA. The procedure, abridged: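 Liver-derived HepG2 cells expressing chimeric nuclear receptor-Gal4 proteins from transient transfection were exposed for 24 hours. Gain of reporter mRNA signal versus DMSO, read by capillary electrophoresis of FAM-labelled PCR products, was recorded.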

Steroid hormone receptor ERR1 (Homo sapiens), sequence (P11474 whole entry, looked up, the tested form may be a part): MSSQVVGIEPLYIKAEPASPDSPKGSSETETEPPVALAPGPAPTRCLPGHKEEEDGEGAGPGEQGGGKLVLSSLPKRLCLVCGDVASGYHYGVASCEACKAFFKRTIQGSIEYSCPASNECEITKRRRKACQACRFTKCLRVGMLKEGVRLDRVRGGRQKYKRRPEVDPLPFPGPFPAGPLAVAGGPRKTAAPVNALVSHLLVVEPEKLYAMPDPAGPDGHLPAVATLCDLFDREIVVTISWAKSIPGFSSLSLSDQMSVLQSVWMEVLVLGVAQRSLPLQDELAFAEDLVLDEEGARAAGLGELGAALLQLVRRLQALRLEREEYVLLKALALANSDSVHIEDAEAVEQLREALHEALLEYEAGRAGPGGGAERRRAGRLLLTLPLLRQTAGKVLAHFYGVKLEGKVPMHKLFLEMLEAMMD
X-box-binding protein 1 (Homo sapiens), sequence (P17861 whole entry, looked up): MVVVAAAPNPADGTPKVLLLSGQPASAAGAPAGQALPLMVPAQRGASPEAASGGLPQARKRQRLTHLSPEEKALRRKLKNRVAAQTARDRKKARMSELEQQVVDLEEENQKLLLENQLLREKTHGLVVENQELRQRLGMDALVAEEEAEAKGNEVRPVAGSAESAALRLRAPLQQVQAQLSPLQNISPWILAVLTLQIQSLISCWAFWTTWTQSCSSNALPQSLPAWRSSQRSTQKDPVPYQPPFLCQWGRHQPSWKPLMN
Transcription factor Sp1 (Homo sapiens), sequence (P08047 whole entry, looked up): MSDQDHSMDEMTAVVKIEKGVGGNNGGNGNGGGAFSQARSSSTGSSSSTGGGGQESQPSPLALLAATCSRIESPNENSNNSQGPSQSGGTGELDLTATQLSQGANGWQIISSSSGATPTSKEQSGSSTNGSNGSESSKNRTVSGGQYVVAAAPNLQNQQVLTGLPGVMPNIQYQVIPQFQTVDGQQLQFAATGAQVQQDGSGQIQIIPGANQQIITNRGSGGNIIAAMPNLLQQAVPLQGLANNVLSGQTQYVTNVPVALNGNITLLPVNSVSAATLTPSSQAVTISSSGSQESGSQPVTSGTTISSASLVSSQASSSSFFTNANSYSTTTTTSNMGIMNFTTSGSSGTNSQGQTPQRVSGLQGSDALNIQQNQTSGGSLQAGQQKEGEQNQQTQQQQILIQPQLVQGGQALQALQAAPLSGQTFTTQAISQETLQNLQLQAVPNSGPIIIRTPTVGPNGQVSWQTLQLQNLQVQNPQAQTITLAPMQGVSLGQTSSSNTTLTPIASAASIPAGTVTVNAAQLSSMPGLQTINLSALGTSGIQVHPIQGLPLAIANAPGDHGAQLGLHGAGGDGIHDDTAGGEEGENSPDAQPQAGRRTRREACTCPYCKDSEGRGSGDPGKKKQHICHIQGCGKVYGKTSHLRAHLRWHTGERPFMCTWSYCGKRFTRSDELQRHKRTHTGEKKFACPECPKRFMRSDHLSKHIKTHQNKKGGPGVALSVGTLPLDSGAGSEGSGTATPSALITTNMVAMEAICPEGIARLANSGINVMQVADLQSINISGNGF
Signal transducer and activator of transcription 3 (Homo sapiens), sequence (P40763 whole entry, looked up): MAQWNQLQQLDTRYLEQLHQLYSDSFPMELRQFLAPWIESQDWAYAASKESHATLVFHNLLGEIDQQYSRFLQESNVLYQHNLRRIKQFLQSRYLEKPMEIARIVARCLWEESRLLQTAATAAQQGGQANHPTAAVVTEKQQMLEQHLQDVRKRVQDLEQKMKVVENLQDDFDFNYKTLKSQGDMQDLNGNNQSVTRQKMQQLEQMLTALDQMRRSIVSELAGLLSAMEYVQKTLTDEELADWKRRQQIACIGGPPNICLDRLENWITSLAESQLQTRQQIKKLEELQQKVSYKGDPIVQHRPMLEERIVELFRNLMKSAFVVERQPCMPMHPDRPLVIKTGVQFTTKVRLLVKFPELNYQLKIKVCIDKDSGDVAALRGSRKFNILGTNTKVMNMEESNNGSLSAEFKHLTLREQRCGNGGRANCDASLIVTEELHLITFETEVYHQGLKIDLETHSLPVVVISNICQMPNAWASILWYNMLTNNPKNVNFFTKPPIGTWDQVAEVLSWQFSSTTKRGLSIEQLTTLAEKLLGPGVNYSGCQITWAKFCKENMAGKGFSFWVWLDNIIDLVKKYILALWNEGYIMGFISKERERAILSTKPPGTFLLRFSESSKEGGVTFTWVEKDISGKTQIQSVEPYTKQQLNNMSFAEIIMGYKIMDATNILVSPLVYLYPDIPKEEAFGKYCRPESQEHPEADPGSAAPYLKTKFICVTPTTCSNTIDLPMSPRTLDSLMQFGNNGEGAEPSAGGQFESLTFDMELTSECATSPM
Estrogen receptor (Homo sapiens), sequence (P03372 whole entry, looked up, the tested form may be a part): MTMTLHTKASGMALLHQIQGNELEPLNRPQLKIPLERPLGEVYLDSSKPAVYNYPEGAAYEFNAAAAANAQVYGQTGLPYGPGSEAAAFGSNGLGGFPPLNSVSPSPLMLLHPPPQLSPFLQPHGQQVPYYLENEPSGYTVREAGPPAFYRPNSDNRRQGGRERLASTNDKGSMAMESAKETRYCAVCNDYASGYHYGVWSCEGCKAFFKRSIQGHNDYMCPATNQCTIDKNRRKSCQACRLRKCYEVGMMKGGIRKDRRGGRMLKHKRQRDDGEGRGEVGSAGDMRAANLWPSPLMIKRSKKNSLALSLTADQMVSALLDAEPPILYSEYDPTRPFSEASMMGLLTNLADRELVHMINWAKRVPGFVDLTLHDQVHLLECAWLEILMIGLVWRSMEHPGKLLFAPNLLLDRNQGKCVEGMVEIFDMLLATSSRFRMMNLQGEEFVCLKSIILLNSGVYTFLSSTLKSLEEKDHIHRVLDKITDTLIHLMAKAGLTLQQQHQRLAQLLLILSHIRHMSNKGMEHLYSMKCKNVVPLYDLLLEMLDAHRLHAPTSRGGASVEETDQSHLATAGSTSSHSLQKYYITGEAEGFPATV

In the case of `O=P(O)(O)CCC(F)(F)C(F)(F)C(F)(F)C(F)(F)C(F)(F)C(F)(F)F`, the outcome in experiment [1], in [2], in experiment [3], in experiment [4], in experiment [5] and in experiment [6] was inactive. Moreover, the outcome in experiment [7], in experiment [8], in experiment [9], in experiment [10], in [11] and in experiment [12] was inactive. Moreover, the result in experiment [13], in experiment [14], in experiment [15] and in experiment [16] was inactive.

As for `FC(F)(F)C1(F)C(F)(F)C(F)(F)C(F)(F)C(F)(C(F)(F)F)C1(F)F` (stereo not given), the outcome in [1], in [2], in experiment [3], in experiment [4], in experiment [5] and in [6] was inactive. For the same compound, the call in experiment [7], in experiment [8], in experiment [17], in experiment [9], in experiment [10] and in experiment [11] was inactive. The outcome in experiment [12], in experiment [13] and in experiment [15] was inactive.

Take `c1ccc(CNc2ncnc3c2ncn3C2CCCCO2)cc1` (stereo not given): the values for the AC50 in experiment [1] and in experiment [11] were 4.73 µM (active) and 22.9 µM (active), respectively. The call in [2], in experiment [3], in [4], in [5], in [6] and in experiment [7] was inactive. Besides, the outcome in experiment [8], in experiment [9], in [10], in experiment [18], in [13] and in experiment [16] was inactive.

In the case of `CCCCCCCCCCCCCC[n+]1ccccc1`, the half-maximal activity concentration (AC50) is 11.1 µM (active) in experiment [1], 2.7 µM (active) in [6], 8.99 µM (active) in experiment [8] and 189 µM (active) in experiment [19]. In addition, the compound was called inactive in [2], in [3], in experiment [4], in experiment [5], in experiment [7] and in experiment [17]. In addition, the outcome in experiment [9], in experiment [10], in [11], in [12], in [13] and in experiment [14] was inactive.

As for `CCOC=O`, the result in experiment [1], in [2], in [3], in experiment [4], in [5] and in [6] was inactive. Also, the compound was called inactive in experiment [7], in [8], in [17], in [9], in experiment [10] and in experiment [11]. In addition, the outcome in experiment [13], in experiment [15], in experiment [19] and in experiment [16] was inactive.

In the case of `O=C(O)CCC(F)(F)C(F)(F)C(F)(F)C(F)(F)C(F)(F)F`, the outcome in [1], in experiment [2], in [3], in [4], in [5] and in experiment [6] was inactive. Moreover, the compound was classed as inactive in experiment [8], in experiment [9], in experiment [10], in experiment [11], in experiment [20] and in experiment [12]. In [13], the call was inactive. Moreover, the AC50 in [20] is 118 µM (active).

Consider `c1ccc2c(c1)CCC2`, for which the compound was classed as inactive in experiment [1], in experiment [2], in [3], in experiment [4], in experiment [5] and in [6]. For the same compound, the compound was classed as inactive in experiment [8], in experiment [17], in experiment [9], in [10], in experiment [11] and in [13]. For the same compound, the call in [14] and in experiment [15] was inactive.
